KB-3-1 cytotox: KB-3-1 parental cell cytotoxicity; 1.4% of 400,000 active; KB-3-1 viability, CellTiter-Glo ATP luminescence, 72 h; AID 1347075; Potency, µM (highest dose often 46.1 µM), hits mostly cytotoxic; further: on the % scale 0 is the no-effect control and ±100 the full control effect; nearly all actives have a fitted effect of over 60% in size
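Parental KB-3-1 viability, qHTS format: 72 h compound exposure, 37 °C; CellTiter-Glo; media-only wells and DMSO plates as controls; concentration-effect fits on corrected data.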
SW480 rerep: induces DNA re-replication in SW480 colon adenocarcinoma cells; SW480 DNA re-replication, Hoechst DNA content imaging, 48 h; Potency, µM (top dose mostly 46.1 µM), inactives show top-dose re-replication activation, usual class: activators; 1.8% of 340,000 active; further: % of control where 0% means no effect; nearly all actives have a fitted effect of over 55% in size
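DNA re-replication was detected as more nuclei of elevated Hoechst intensity after 48 hr exposure to compound (23 nL pinned per well of 250 cells).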
HT1080 IDH1KD tx: HT-1080 IDH1 knockdown cell toxicity (counter line); HT-1080 IDH1 knockdown viability, ATP luminescence, 48 h; Potency, µM (top dose mostly 46.1 µM), inactives show top-dose activity, negative = toxicity, usual class: cytotoxic; 2% of 360,000 active;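 further: 0% = DMSO wells and -100% = cell-free medium wells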
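Assay cells: HT-1080 with IDH1 knockdown, 750 per well, RPMI/5% FBS. Exposure: 48 h at 37 °C following 2 h pre-incubation. Read: CellTiter-Glo luminescence; fitted concentration-response, curve class assigned.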
KB-V1 cytotox: KB-V1 MDR subline cytotoxicity | 3.4% of 400,000 active | Potency, µM (highest dose often 46.1 µM), most hits filed as cytotoxic | KB-V1 MDR cells viability, CellTiter-Glo, 72 h | AID 1347076; further: on the % scale 0 is the no-effect control and ±100 the full control effect; nearly all actives have a fitted effect of over 60% in size
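KB-V1, DMEM (no phenol red) + 10% FBS; cpd pin-transferred, titration series; 72 h, 37 degrees C; CellTiter-Glo, luminescence. Data normalized, curve-fit.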
HT1080-NT tox: kills 2HG-producing HT-1080-NT fibrosarcoma cells | HT-1080-NT fibrosarcoma viability, CellTiter-Glo ATP luminescence, 48 h | Potency, µM (top dose mostly 46.1 µM), for the others: top-dose activity, negative = less viability, actives largely listed as cytotoxic | 1.6% of 360,000 active | AID 686970;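 further: NT is the 2HG producing partner of a matched IDH1 knockdown line; 0% = DMSO-treated cells and -100% = media-only wells without cells; nearly all actives have a fitted effect of over 55% in size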
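HT-1080-NT; 750 cells/well; 5% FBS RPMI; 48 h compound, 37 degrees C; CellTiter-Glo luminescence; curve fitting and curve-class assignment.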
MCF10A rerep: DNA re-replication induction in MCF 10a cells; AID 624296; 2.9% of 350,000 active; Potency, µM (doses to about 46.1 µM), inactives show at the top dose activity, positive = re-replication, usual class: activators; MCF 10A DNA re-replication, Hoechst nuclear intensity, 48 h; further: % of control where 0% means no effect; nearly all actives have a fitted effect of over 50% in size
An asterisk follows results filed as active; i = inactive; ? = inconclusive; · = no result given; ! = a repeat was not active; [ ] = remark or other dose. The list is not random: actives were taken first. Their share in the collection is about 7.9%. The call rests on the fitted dose curve; in most records, active means well fitted curve in the direction sought with a large enough effect; inconclusive means small, poorly fitted or top-dose-only effect, or another doubt; inactive means no such curve, though single readings can be large; an effect the other way counts as inactive or inconclusive. Potency means the concentration at half of the fitted maximal effect.

SMILES	KB-3-1 cytotox	SW480 rerep	HT1080 IDH1KD tx	KB-V1 cytotox	HT1080-NT tox	MCF10A rerep
Cc1c(C(=O)NCc2ccc3c(c2)OCO3)sc(=O)n1Cc1ccc(S(C)(=O)=O)cc1	?	·	-13%	?	1%	·
NC(=S)n1[nH]c(-c2ccc([N+](=O)[O-])cc2)c(N=Nc2cccc([N+](=O)[O-])c2)c1=O	?	?	0.82µM*	?	1.5µM*	-14%
Cc1cccc(C(=O)Nc2sc(C)c(-c3ccccc3)c2C#N)c1	i	-4%	?	?	-11%	9.2µM*
COC(=O)c1c(C)oc2ccc(NS(=O)(=O)c3cc(OC)ccc3OC)cc12	26µM*	15%	?	10µM*	?	?
Cc1ccc(Cn2nc(C)c(NC(=O)CSc3nc4c(c(C(F)(F)F)n3)CCc3ccccc3-4)c2C)cc1	?	-28%	1%	4.1µM*	6%	?
C[C@]12CC[C@@H]3c4ccc(O)cc4CC[C@H]3[C@@H]1CC[C@@H]2OC(=O)CCC(=O)O	i	-6%	-8%	?	-34%	19%
O=C(NC(=S)Nc1ccc(CN2CCOCC2)cc1)c1ccc2c(c1)OCCO2	18µM*	?	?	21µM*	?	?
O=C1CCCc2[nH]c3cccc(/C(=C/c4ccccc4)c4ccccc4)c3c21	i	-8%	-7%	?	-17%	?
Cc1cccc(N2CCN(C(=O)Cc3cn(C)c4ccccc34)CC2)c1C	?	?	?	18µM*	?	18µM*
Cn1ncc(N=Cc2ccccc2)c1C(N)=O	i	-1%	17%	?	21%	1%
CCCCCCNC(=O)C(C#N)c1nc2ccccc2nc1N1CCCC1 (stereo not given)	i	?	14%	i	6%	13µM*
CCOc1ccc(S(=O)(=O)N(CC)CC)cc1N	i	-64%	-7%	i	2%	3%
Cc1cccc(N2CCN(C(=O)CCCn3c(=S)[nH]c4cc5c(cc4c3=O)OCO5)CC2)c1C	i	9%	-4%	3.7µM*	-9%	15%
O=C(N/N=C/c1ccc(-c2ccc([N+](=O)[O-])cc2)o1)[C@H]1C[C@@H]1c1ccccc1	i	8.2µM*	11%	i	3%	23µM*
COc1cccc(C2C(C(=O)Nc3ccc(Cl)cc3)=C(C)Nc3c(C(=O)Nc4ccccc4)cnn32)c1OC (stereo not given)	i	·	·	i	·	·
Cn1c(=O)c2c(-c3ccccc3)n(C3CCCCC3)cc2n(C)c1=O	i	-5%	17%	21µM*	6%	-1%
CCCn1c(C)cc(C(=O)COc2ccc(C)nc2[N+](=O)[O-])c1C	i	?	3%	16µM*	7%	?
Cc1ccc(-c2nc3c(c(SCC(=O)N4CCCCC4)n2)Cc2cc(C)ccc2O3)cc1	i	·	·	i	·	·
Cc1cc(C)c2[nH]c(=O)c(CN(CC3CCCO3)C(=S)NCc3ccco3)cc2c1 (stereo not given)	i	-2%	24%	i	13%	-1%
CCCCc1c(O)c2ccccc2n(CCCC)c1=O	i	2%	-16%	i	-16%	-1%
CSC1=NC2(CCN(C(=O)NC3CCCCC3)CC2)N=C1c1ccc(C(C)(C)C)cc1	i	·	·	i	·	·
CCN(CC)CCNC(=O)c1c2c(nc3ccccc13)C(=O)N(C1CCCCC1)C2	?	·	·	i	·	·
O=C(c1cccs1)N(Cc1ccco1)c1ccc(O)cc1	i	·	·	i	·	·
CN(CCCn1cnc2c(OCc3ccccc3)ncnc21)Cc1ccco1	?	·	6%	?	-2%	·
COc1cc(-c2noc(C)c2C#CCCN2C(=O)c3ccccc3C2=O)cc(OC)c1OC	i	·	·	i	·	·
SMILES	KB-3-1 cytotox	SW480 rerep	HT1080 IDH1KD tx	KB-V1 cytotox	HT1080-NT tox	MCF10A rerep
CC(C)C(=O)N[C@H]1CCC2C3CC=C4C[C@@H](O)CC[C@]4(C)C3CC[C@@]21C (stereo not given in full)	i	-5%	8%	i	4%	8%
CCCC1=Nc2cc(C(=O)NCCc3ccc(OC)cc3OC)ccc2Sc2ccccc21	?	·	·	i	·	·
O=C(O)c1ccccc1NS(=O)(=O)c1cccc2cccnc12	i	-4%	11%[9.24 µM]	i	9%	-1%
Cc1ccccc1NC(=O)COC(=O)c1ccc(S(C)(=O)=O)c([N+](=O)[O-])c1	21µM*!	7.3µM*	10µM*	i	?	?
Cc1ccc(C)c(CSc2nnc(-c3cccnc3)o2)c1	i	1%	-18%	18µM*	3%	23%
CCN(CC)CCCNC(=O)c1[nH]c2ccccc2c1Sc1ccc(Cl)cc1	i	25%	16µM*	i	21µM*	?
CCOC(=O)c1c(N2C(=O)Nc3cc(Cl)c(Cl)cc3N2O)sc2c1CCCCC2	i	0%	?	i	?	2.3µM*
O=C1C=CC(=Nc2ccc3c(c2)Cc2cc(F)ccc2-3)O1	·	?	2%	·	-5%	1%
C=CCn1c(-c2cc(OC)c(OC)c(OC)c2)n[nH]c1=S	i	-4%	?	?	7%	-18%
COc1cc(C(=O)C(=O)N2CCC(Cc3ccccc3)CC2)cc2ccccc12	i	·	-24%	?	-18%	·
COc1ccc(NC(=O)CN2C(=O)C(C)Oc3ccc(C)cc32)cc1 (stereo not given)	i	?	21µM*	i	?	16%
CN(C)c1ccc(/C=C2\C(=O)/C(=C/c3ccc(N(C)C)cc3)c3ccccc32)cc1	i	·	·	i	·	·
Cc1ccc(CCNC(=O)c2c[nH]c3ccc(S(=O)(=O)Nc4cccc(C(F)(F)F)c4)cc3c2=O)cc1	13µM*	·	·	i	·	·
CCc1ccc(NC(=O)C2CCC(CNS(=O)(=O)c3ccc4c(c3)C(C)(C)C(=O)N4C)CC2)cc1 (stereo not given)	i	·	·	i	·	·
COc1cccc(C(=O)NN/C(C)=C/C(=O)C(F)(F)C(F)(F)C(F)(F)F)c1	?	?	15µM*	i	?	?
CCCCc1c(CCC)c(=N)c2ccccc2n1C	?	12%	21µM*	i	-15%	?
Cc1cccc2c(C(=O)N3CCCCC3)cc(-c3ccccc3)nc12	i	?	-4%	?	1%	?
CCN(CC(=O)Nc1c(F)cccc1F)C(=O)c1ccc(S(=O)(=O)N2CCC(C)CC2)cc1	i	0%	0%	21µM*	5%	-1%
Fc1ccc(-c2cn(-c3ccccc3)c3[n+]2CCS3)cc1	?	-5%	-2%	i	?	4%
Cc1cc(S(=O)(=O)NCC(C)C)ccc1OCC(=O)NCC1CCCO1 (stereo not given)	i	?	3%	21µM*	7%	8%
COc1cc(/C=C(\C#N)C(=O)NC2CCCCC2C)ccc1OS(=O)(=O)c1ccc(C)cc1 (stereo not given)	?	?	?	i	?	18µM*
Cc1ccc(NC(=O)COc2ccccc2C(=O)Nc2ccccc2)cc1Cl	i	-5%	-1%	i	-2%	-2%
CCCN(CCC)C(=O)Cn1c(=O)n(-c2ccc(OC)cc2)c(=O)c2ccc(C(=O)NCc3ccc(C)cc3)cc21	i	·	·	?	·	·

Bioassay records deposited in PubChem by National Center for Advancing Translational Sciences (NCATS).
